# Test results taken from PubChem BioAssay.
# Measured potencies and affinities stand elsewhere. Calls of active or inactive are those of the source.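 Rule for the calls, unless noted: active = fitted half-maximal concentration within the tested range, moderate curve steepness, significant signal drop, and little compound fluorescence or bead-linkage interference; inactive = the rest.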
# Target: Cell division control protein 42 homolog (Homo sapiens) (UniProt P60953)
# Experiment: inhibition of fluorescent GTP binding to constitutively active Cdc42 – biochemical, multiplex bead flow cytometry, Bodipy-FL-GTP, dose response (AID 1333;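 active = fitted half-maximal concentration within the tested dose range, moderate curve steepness, a statistically real signal drop, and little compound fluorescence or tag-binding interference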)
# Details: bead-based flow cytometry; series mostly up to 100 µM; GTP binding signal, percent: at the top concentration
# Cell division control protein 42 homolog (Homo sapiens), sequence (P60953 whole entry, looked up): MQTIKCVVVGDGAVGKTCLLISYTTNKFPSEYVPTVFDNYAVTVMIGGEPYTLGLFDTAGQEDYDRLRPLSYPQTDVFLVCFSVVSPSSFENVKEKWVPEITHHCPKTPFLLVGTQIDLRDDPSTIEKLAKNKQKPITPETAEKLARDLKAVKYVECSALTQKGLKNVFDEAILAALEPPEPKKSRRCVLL
row,Structure (SMILES),"GTP binding signal, percent"
1,CCOC(=O)c1c(-c2ccccc2)csc1NC(=O)/C(C#N)=C/c1ccc(O)c(OC)c1,67.6% (inactive)
2,COc1ccc(NC(=O)c2cc3nc(-c4ccccc4)cc(C)n3n2)cc1OC,52.6% (inactive)
3,COc1cccc(NC(=O)NCCCN2CCN(c3ccc(F)cc3)CC2)c1,57.9% (inactive)
4,COc1ccc(CCn2c(C(C)C)nc3c(c(=O)c4ccccc4n3C)c2=O)cc1,42.9% (inactive)
5,O=C(Nc1nc(-c2cccs2)cs1)c1cc2ccccc2oc1=O,17.9% (inactive)
6,Cc1csc(NC(=O)c2cc(=O)[nH]c3ccc(S(=O)(=O)N4CCOCC4)cc23)n1,52.5% (inactive)
7,COc1ccc(OC)c(Nc2nc(-c3sc(N)nc3C)cs2)c1,54.3% (inactive)
8,CCOC(=O)c1nc(Nc2ccc(C(=O)OC)cc2)c2ccccc2n1,16.4% (inactive)
9,CCOC(=O)c1c(NC(=O)/C=C/c2ccc3c(c2)OCO3)sc(C)c1CC,42.8% (inactive)
10,COc1cc2[nH]c(=S)nc(NCCCOC(C)C)c2cc1OC,29.6% (inactive)
11,O=C(C1CCCO1)N1CCN(C(=S)Nc2ccccc2C(F)(F)F)CC1 (stereo not drawn),39.5% (inactive)
12,O=c1c2ccccc2nc2c3ccccc3c(NCCO)nn12,44.5% (inactive)
13,Cc1ccc(Nc2nc(N)c(C#N)c(CC#N)c2C#N)cc1,59.6% (inactive)
14,Cn1c(=O)cc(N2CCOCC2)[nH]c1=O,60.9% (inactive)
15,O=[N+]([O-])c1cc(Cc2ccccc2)cc(C=Nc2ccc(N3CCOCC3)cc2)c1O,21.9% (inactive)
16,Cc1cccn2c(=O)c(/C=C3\SC(=S)N(CC(C)C)C3=O)c(NCCCOC(C)C)nc12,47% (inactive)
17,CC(C)c1ccc(C(=O)NC2=NCCS2)cc1,34.8% (inactive)
18,CCCc1nc2oc3c(=O)[nH]cnc3c2c2c1CCCC2,50.9% (inactive)
19,O=C(NCCc1c[nH]c2ccccc12)c1cccc(S(=O)(=O)Nc2ccccc2Cl)c1,46.5% (inactive)
20,O=C(Nn1cc(C(=O)N2CCN(c3ccccc3F)CC2)c2ccccc2c1=O)c1cnccn1,49.3% (inactive)

row,Structure (SMILES),"GTP binding signal, percent"
1,FC(F)(F)c1cccc(NC(=S)NNC(=S)NCc2ccccc2)c1,37% (inactive)
2,COc1ccc(S(=O)(=O)N2CCCCC2)cc1NC(=O)c1ccc([N+](=O)[O-])o1,47.6% (inactive)
3,O=C(CSc1ccc2nnc(-c3cccs3)n2n1)N1CCCC1,53.5% (inactive)
4,CC(=O)Nc1ccc(N2C(=O)c3ccc(C(=O)Nc4nnc(SCc5ccc(F)cc5)s4)cc3C2=O)cc1,53.6% (inactive)
5,NS(=O)(=O)c1ccc(-c2ccc(/C=C3\C(=O)Nc4cc(Cl)ccc43)o2)cc1,56.1% (inactive)
6,CCCCCN1CC(O)=C(c2nc(-c3ccc(Cl)cc3)cs2)C1=N,48.6% (inactive)
7,O=c1[nH]c2ccc(S(=O)(=O)NCc3ccccc3)cc2[nH]1,52.5% (inactive)
8,O=S1(=O)N=C(N(CCO)/N=C/c2ccncc2)c2ccccc21,41% (inactive)
9,N#C/C(=C/c1ccc(N2CCCCCC2)o1)c1ccc(Cl)cc1,78.2% (inactive)
10,CCOc1nnc(C)c2c(C)n(-c3cccc(Cl)c3)nc12,139% (inactive)
11,O=C1c2ccccc2-n2c1nc1ccccc1c2=O,56.1% (inactive)
12,CC(C)(C)NC(=O)CSc1nccn1Cc1ccccc1,53.6% (inactive)
13,COc1ccc(S(=O)(=O)Cc2ccc(C(=O)N3CCN(c4cc(Cl)ccc4C)CC3)o2)cc1,21.3% (inactive)
14,NC(=O)N=Nc1c(O)[nH]c2c(Br)cc(Br)cc12,49.6% (inactive)
15,Cn1cc(C=C2C(=O)CC(C)(C)CC2=O)c2ccccc21,28.9% (inactive)
16,COc1ccc(-c2nn3c(-c4ccco4)nnc3s2)cc1OC,35% (inactive)
17,O=c1/c(=C/c2ccc(CNS(=O)(=O)c3ccccc3)o2)sc2n1CCN=2,47.1% (inactive)
18,CCc1nnc(NS(=O)(=O)c2ccc(Nc3ccc4nonc4c3[N+](=O)[O-])cc2)s1,36.1% (inactive)
19,O=C(NC1CC2CCCC(C1)N2C(=O)Nc1ccc(Cl)c(C(F)(F)F)c1)C1CC1 (stereo not drawn),46.5% (inactive)

# Target: Cell division control protein 42 homolog (Homo sapiens) (UniProt P60953)
# Experiment: inhibition of fluorescent GTP binding to wildtype Cdc42 – biochemical, multiplex bead flow cytometry, Bodipy-FL-GTP, dose response (AID 1334)
# Details: bead-based flow cytometry, Bodipy-FL-GTP binding to GST-Cdc42; at 100 µM (top of the series) unless noted
row,Structure (SMILES),"fluorescence, percent of control (lower = inhibition) [%]"
1,CCOC(=O)c1c(-c2ccccc2)csc1NC(=O)/C(C#N)=C/c1ccc(O)c(OC)c1,79.7
2,COc1ccc(NC(=O)c2cc3nc(-c4ccccc4)cc(C)n3n2)cc1OC,33.2
3,COc1cccc(NC(=O)NCCCN2CCN(c3ccc(F)cc3)CC2)c1,40.4
4,COc1ccc(CCn2c(C(C)C)nc3c(c(=O)c4ccccc4n3C)c2=O)cc1,34.5
5,O=C(Nc1nc(-c2cccs2)cs1)c1cc2ccccc2oc1=O,51.8
6,Cc1csc(NC(=O)c2cc(=O)[nH]c3ccc(S(=O)(=O)N4CCOCC4)cc23)n1,31.8
7,COc1ccc(OC)c(Nc2nc(-c3sc(N)nc3C)cs2)c1,32.7
8,CCOC(=O)c1nc(Nc2ccc(C(=O)OC)cc2)c2ccccc2n1,43.9
9,CCOC(=O)c1c(NC(=O)/C=C/c2ccc3c(c2)OCO3)sc(C)c1CC,30.9
10,COc1cc2[nH]c(=S)nc(NCCCOC(C)C)c2cc1OC,38.7
11,O=C(C1CCCO1)N1CCN(C(=S)Nc2ccccc2C(F)(F)F)CC1 (stereo not drawn),53.3
12,O=c1c2ccccc2nc2c3ccccc3c(NCCO)nn12,27.1
13,Cc1ccc(Nc2nc(N)c(C#N)c(CC#N)c2C#N)cc1,36.6
14,Cn1c(=O)cc(N2CCOCC2)[nH]c1=O,37.4
15,O=[N+]([O-])c1cc(Cc2ccccc2)cc(C=Nc2ccc(N3CCOCC3)cc2)c1O,45.1
16,Cc1cccn2c(=O)c(/C=C3\SC(=S)N(CC(C)C)C3=O)c(NCCCOC(C)C)nc12,58.1
17,CC(C)c1ccc(C(=O)NC2=NCCS2)cc1,50.5
18,CCCc1nc2oc3c(=O)[nH]cnc3c2c2c1CCCC2,35.5
19,O=C(NCCc1c[nH]c2ccccc12)c1cccc(S(=O)(=O)Nc2ccccc2Cl)c1,32.1
20,O=C(Nn1cc(C(=O)N2CCN(c3ccccc3F)CC2)c2ccccc2c1=O)c1cnccn1,98.6

row,Structure (SMILES),"fluorescence, percent of control (lower = inhibition) [%]"
1,FC(F)(F)c1cccc(NC(=S)NNC(=S)NCc2ccccc2)c1,30.7
2,COc1ccc(S(=O)(=O)N2CCCCC2)cc1NC(=O)c1ccc([N+](=O)[O-])o1,32.3
3,O=C(CSc1ccc2nnc(-c3cccs3)n2n1)N1CCCC1,33
4,CC(=O)Nc1ccc(N2C(=O)c3ccc(C(=O)Nc4nnc(SCc5ccc(F)cc5)s4)cc3C2=O)cc1,43.1
5,NS(=O)(=O)c1ccc(-c2ccc(/C=C3\C(=O)Nc4cc(Cl)ccc43)o2)cc1,38
6,CCCCCN1CC(O)=C(c2nc(-c3ccc(Cl)cc3)cs2)C1=N,88.4
7,O=c1[nH]c2ccc(S(=O)(=O)NCc3ccccc3)cc2[nH]1,38.1
8,O=S1(=O)N=C(N(CCO)/N=C/c2ccncc2)c2ccccc21,24.1
9,N#C/C(=C/c1ccc(N2CCCCCC2)o1)c1ccc(Cl)cc1,127
10,CCOc1nnc(C)c2c(C)n(-c3cccc(Cl)c3)nc12,155
11,O=C1c2ccccc2-n2c1nc1ccccc1c2=O,35.1
12,CC(C)(C)NC(=O)CSc1nccn1Cc1ccccc1,33.3
13,COc1ccc(S(=O)(=O)Cc2ccc(C(=O)N3CCN(c4cc(Cl)ccc4C)CC3)o2)cc1,35.1
14,NC(=O)N=Nc1c(O)[nH]c2c(Br)cc(Br)cc12,37.2
15,Cn1cc(C=C2C(=O)CC(C)(C)CC2=O)c2ccccc21,49.4
16,COc1ccc(-c2nn3c(-c4ccco4)nnc3s2)cc1OC,39.1
17,O=c1/c(=C/c2ccc(CNS(=O)(=O)c3ccccc3)o2)sc2n1CCN=2,29
18,CCc1nnc(NS(=O)(=O)c2ccc(Nc3ccc4nonc4c3[N+](=O)[O-])cc2)s1,26.3
19,O=C(NC1CC2CCCC(C1)N2C(=O)Nc1ccc(Cl)c(C(F)(F)F)c1)C1CC1 (stereo not drawn),94.3
